Results filed as inconclusive are left out. Values without a mark were called inactive. Calls of active or inactive are those of the source. Calls come from the whole dose curve; as a rule, active = well fitted cell-killing curve with a large enough effect; inconclusive = small, poorly fitted or top-dose-only effect, or effect the other way; inactive = flat fitted curve, though single readings scatter.

Assay in all cases: Primary qHTS to identify gynecologic anti-cancer compounds using libraries of approved drugs and bioactive compounds (AID 1345084); note: nearly all actives have a fitted effect of over 55% in size
In general terms: Quantitative high-throughput screening tests each substance at several concentrations.

The test system of one assay is C33A. The settings on record: Gynecologic cancer cell panel viability, ATPlite luminescence, 48 h; series mostly up to 57.5 µM. A digest of the protocol: (§1)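 In this quantitative HTS, cell killing is estimated from loss of ATP-dependent luciferase light. Cells see five compound concentrations over a 48 h exposure.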
The subject of another assay is CAOV3. The note with it: Gynecologic cancer cell panel viability, ATPlite luminescence, 48 h; series mostly up to 57.5 µM. A digest of the protocol: as §1
In another assay the test system is CASKI. The note with it: Gynecologic cancer cell panel viability, ATPlite luminescence, 48 h; series mostly up to 57.5 µM. A digest of the protocol: as §1
Background: ATP-based viability assays read luminescence as a measure of living cells.

The test system of the next assay is Es-2. The note with it: Gynecologic cancer cell panel viability, ATPlite luminescence, 48 h; series mostly up to 57.5 µM. A digest of the protocol:
as §1

The subject of another assay is HeLa. The note with it: Gynecologic cancer cell panel viability, ATPlite luminescence, 48 h; series mostly up to 57.5 µM. In short, it runs like this:
as §1

Another assay relates to Hek293T. The settings on record: Gynecologic cancer cell panel viability, ATPlite luminescence, 48 h, control line for the selectivity index; series mostly up to 57.5 µM. In short, it runs like this:
as §1

The test system of a further assay is JEG-3. The note with it: Gynecologic cancer cell panel viability, ATPlite luminescence, 48 h; series mostly up to 57.5 µM. In short, it runs like this: as §1
% is set by controls: 0 for no effect and ±100 for the full control effect; potency is the fitted concentration of half-maximal effect.

For the molecule `COc1cc(NC(=O)c2cc(C3CC3)on2)c(OC)cc1Cl`, the Potency result with C33A, in the assay with CAOV3, with CASKI, with Es-2, in the assay on HeLa and in the assay on Hek293T was “inactive” throughout. Moreover, in the assay on JEG-3, the Potency entry is “inactive”.
For the molecule `O=C(N[C@H]1CCC[C@H](CO)C1)C1CCN(c2nc3cc(Cl)c(-c4ccc(Cl)cc4)cc3o2)CC1`, the Potency result in the assay with C33A, in the assay on CAOV3, with CASKI, in the assay on Es-2, in the assay on HeLa and in the assay on Hek293T was “inactive” each time. In addition, the Potency result in the assay with JEG-3 was “inactive”.
As to `COC(=O)c1sccc1S(=O)(=O)Nc1ccc(Nc2ccccc2)cc1OC`, the Potency result in the assay on C33A, with CAOV3, with CASKI, in the assay with Es-2, in the assay with HeLa and in the assay with Hek293T was “inactive” throughout. In the assay on JEG-3, the Potency entry was “inactive”.
Take `CC(C)(C)NC(=O)[C@H]1CC[C@H]2[C@@H]3CC[C@H]4NC(=O)CC[C@]4(C)[C@H]3CC[C@]12C`: the Potency entry in the assay with C33A, in the assay with CAOV3, in the assay with CASKI, in the assay with Es-2, in the assay with HeLa and in the assay with Hek293T was “inactive” in each case. The Potency entry with JEG-3 is “inactive”.
Regarding `CC1=CC2/C=C(\C)CCC3OC(C)(C)OC3CCC(=O)C23C(=O)NC(CC(C)C)C3C1C` (configuration not stated), the Potency entry in the assay on C33A, in the assay on CAOV3, in the assay on CASKI, with Es-2, in the assay on HeLa and in the assay on Hek293T was “inactive” throughout. In addition, the Potency result in the assay with JEG-3 was “inactive”.
In the case of `COc1ccc(CCO[C@@H]2O[C@H](CO[C@H]3OC[C@](O)(CO)[C@H]3O)[C@@H](OC(=O)/C=C/c3ccc(O)c(O)c3)[C@H](O[C@@H]3O[C@@H](C)[C@H](O)[C@@H](O)[C@H]3O)[C@H]2O)cc1OC`, the Potency result in the assay on C33A, in the assay on CAOV3, in the assay with CASKI, in the assay on Es-2, in the assay on HeLa and in the assay with Hek293T was “inactive” in each case. In the assay on JEG-3, the Potency entry was “inactive”.
Turning to `C1=C/COCc2cc(ccc2OCCN2CCCC2)Nc2nccc(n2)-c2cccc(c2)COC/1`, the Potency is 11.2 µM (active) with C33A; 11.2 µM (active) in the assay with CAOV3; 3.55 µM (active) in the assay with CASKI; 14.1 µM (active) with Es-2; 3.98 µM (active) with HeLa; 7.94 µM (active) in the assay on Hek293T. Besides, in the assay on JEG-3, the Potency was 11.2 µM (active).
With `C=CC(C)(O)CC/C=C(\C)C(=O)OC1C(O)C(CO)OC(OC(=O)C23CCC(C)(C)CC2C2=CCC4C5(C)CCC(OC6OC(COC7OCC(OC(C)=O)C(O)C7OC7OC(COC(C)=O)C(O)C(O)C7OC(C)=O)C(O)C(O)C6OC6OCC(O)C(O)C6O)C(C)(C)C5CCC4(C)C2(C)C(O)C3O)C1OC1OCC(OC2OCC(O)C(OC3OCC(O)C(O)C3O)C2O)C(O)C1O` (configuration not stated), the activity change, negative = cytotoxicity in the assay on C33A was -0.479% [at 6.55 µM]; in the assay on CAOV3, -0.149% [at 6.55 µM]; in the assay on CASKI, -8.72% [at 6.55 µM]; in the assay with Es-2 it was -2.99% [at 6.55 µM]; with HeLa it was -14% [at 6.55 µM]; in the assay on Hek293T it was -1.14% [at 6.55 µM]. In addition, the activity change, negative = cytotoxicity in the assay on JEG-3 was -2.85% [at 6.55 µM].
For the molecule `Cc1cc(F)ccc1-c1nc(NCCN=C(N)NC#N)nc2c1ccc(=O)n2-c1c(F)cccc1F`, the Potency entry in the assay on C33A, with CAOV3, in the assay on CASKI, in the assay on Es-2, with HeLa and with Hek293T was “inactive” throughout. In the assay with JEG-3, the Potency result was “inactive”.
As for `CC1(C)CCCC2(C)C1C(=O)C=C(C(=O)O)C2(O)C(=O)O` (configuration not stated), the Potency result in the assay on C33A, in the assay on CAOV3, with CASKI, in the assay on Es-2, in the assay on HeLa and in the assay on Hek293T was “inactive” in each case. In addition, the Potency entry in the assay on JEG-3 is “inactive”.
For the molecule `C=CCc1ccc(OC(C)Cc2ccc(OC)c(OC)c2)c(OC)c1` (configuration not stated), the Potency entry in the assay on C33A, with CAOV3, in the assay on CASKI, in the assay with Es-2, in the assay on HeLa and in the assay on Hek293T was “inactive” each time. In addition, the Potency result in the assay with JEG-3 was “inactive”.
`COc1cc(C#N)ccc1S(=O)(=O)Nc1ccc2c(c1)cc(C)c(=O)n2C`: the Potency entry in the assay on C33A, with CAOV3, in the assay on CASKI, in the assay on Es-2, in the assay on HeLa and in the assay on Hek293T was “inactive” each time. Also, in the assay with JEG-3, the Potency entry is “inactive”.
Regarding `CN(C)[C@@H]1CCc2[nH]c3ccc(NC(=O)c4ccc(F)cc4)cc3c2C1`, the Potency result in the assay with C33A, in the assay with CAOV3, in the assay on CASKI, in the assay with Es-2, with HeLa and in the assay on Hek293T was “inactive” in each case. The Potency result with JEG-3 was “inactive”.
On to `O=c1nc(-c2ccccn2)sc2ccccc12`, for which the Potency result with C33A, with CAOV3, in the assay on CASKI, in the assay with Es-2, in the assay with HeLa and with Hek293T was “inactive” throughout. In the assay on JEG-3, the Potency entry was “inactive”.
Regarding `CN(C)C(=O)Nc1cc(-c2ccccc2)ccc1N(C)C`, the Potency entry with C33A, in the assay with CAOV3, in the assay on CASKI, in the assay with Es-2, with HeLa and with Hek293T was “inactive” in each case. The Potency entry with JEG-3 is “inactive”.
For `CCC/C=C/c1cc2c(C=O)c(O)c(CC=C(C)C)cc2o1`, the Potency result in the assay on C33A, with CAOV3, in the assay with CASKI, in the assay on Es-2, in the assay with HeLa and in the assay with Hek293T was “inactive” throughout. The Potency result with JEG-3 was “inactive”.
As for `O=C(NCCCN1CCC2(CC1)OCc1ccccc12)[C@H]1CCCN1Cc1ccccc1`, the Potency result with C33A, in the assay with CAOV3, in the assay on CASKI, in the assay with Es-2, in the assay with HeLa and in the assay on Hek293T was “inactive” each time. Besides, the Potency result with JEG-3 is “inactive”.
On to `CC1OC2OC(=O)C3(C)CC4C5(CO5)C5=CC(=O)OC(C)(C)C5=CC(=O)C4(C)C(C1=O)C23` (configuration not stated), for which the Potency entry in the assay with C33A, in the assay on CAOV3, in the assay on CASKI, with Es-2, in the assay on HeLa and in the assay with Hek293T was “inactive” throughout. The Potency result with JEG-3 was “inactive”.
Consider `COc1ccc(-c2cnc3c(-c4cccc5ncccc45)cnn3c2)cc1`, for which the Potency result in the assay with C33A, in the assay on CAOV3, with CASKI, in the assay with Es-2, in the assay on HeLa and in the assay with Hek293T was “inactive” each time. The Potency result in the assay on JEG-3 is “inactive”.
`CN1CCN(c2ccc(-c3cccc(CN4CCOCC4)c3)cc2NC(=O)c2c[nH]c(=O)cc2C(F)(F)F)CC1`: the Potency entry in the assay with C33A, in the assay on CAOV3, in the assay with CASKI, with Es-2, in the assay with HeLa and with Hek293T was “inactive” each time. For the same molecule, the Potency result in the assay with JEG-3 is “inactive”.
As to `CC(C)(C)c1ccc(C(=O)Nc2cn3cc(-n4ccnc4)ccc3n2)cc1`, the Potency entry in the assay on C33A, in the assay on CAOV3, in the assay on CASKI, in the assay on Es-2, with HeLa and with Hek293T was “inactive” each time. Further, in the assay on JEG-3, the Potency entry was “inactive”.

Values taken from PubChem BioAssay (NCATS).
